Where “and” joins values, the source holds several entries; their conditions need not be identical. Equal entries are not always repeated. About 11,000 (3.1%) of roughly 360,000 compounds were called active. The sample holds actives, similar compounds and a random draw of the others, so the mix is not that of the screen. A number with no mark means an inactive call. Cut-off read from the data, not from the text of the source: active = activity change below about -30%; inactive = the rest.
Target: D(1A) dopamine receptor (Homo sapiens) (UniProt P21728)
Assay: Antagonist of Human D 1 Dopamine Receptor: qHTS
Conditions: HEK293 TREx D1 cells, calcium flux, dopamine EC80; at 10 µM; active compounds read low
In short: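 Tetracycline-induced HEK293 Trex D1 cells, force-coupled to calcium, dye-loaded; compounds added and read 180 s, then EC80 dopamine added and calcium flux tracked kinetically another 180 s.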
% is set by controls: 0 for no effect and ±100 for the full control effect.

Sequence of D(1A) dopamine receptor (Homo sapiens) (P21728 whole entry, looked up): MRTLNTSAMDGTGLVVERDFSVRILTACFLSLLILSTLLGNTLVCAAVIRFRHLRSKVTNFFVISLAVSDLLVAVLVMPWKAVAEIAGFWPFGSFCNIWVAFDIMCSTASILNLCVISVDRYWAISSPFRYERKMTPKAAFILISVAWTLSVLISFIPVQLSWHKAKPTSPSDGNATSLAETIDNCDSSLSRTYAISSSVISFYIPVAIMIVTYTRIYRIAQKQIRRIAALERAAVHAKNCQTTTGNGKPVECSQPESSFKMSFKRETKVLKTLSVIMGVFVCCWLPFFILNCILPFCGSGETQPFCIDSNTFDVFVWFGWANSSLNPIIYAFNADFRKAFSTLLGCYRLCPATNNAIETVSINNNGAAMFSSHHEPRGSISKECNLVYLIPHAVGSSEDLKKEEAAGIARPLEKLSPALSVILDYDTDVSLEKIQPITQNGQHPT

Q: How did the activity change, negative = inhibition turn out when Cc1ccc(C)c(Cn2c(C(=O)O)c(CNCc3cccs3)c3ccccc32)c1 was run?
A: 57.2%

Q: Which activity change, negative = inhibition does the source give for NC(=O)C1CCN(C(=O)c2cccc(NC(=O)c3nsc4ccccc34)c2)CC1 here?
A: 7.53%

Q: Oc1ccc(-n2nnnc2SCc2c(F)cccc2Cl)cc1 was tested. Which activity change, negative = inhibition did it give?
A: -17.7%

Q: How did the activity change, negative = inhibition turn out when COc1ccc(Oc2coc3cc(OC(=O)c4cncc(Br)c4)ccc3c2=O)cc1 was run?
A: -0.64%

Q: COc1ccc(CCNC(=O)c2ccccc2OCc2ccccc2)cc1 was tested. Which activity change, negative = inhibition did it give?
A: -35% (active)

Q: CCCN(CCC)S(=O)(=O)c1ccc(C(=O)Nc2sc3c(c2C(=O)OC)CCN(CC)C3)cc1 was tested. Which activity change, negative = inhibition did it give?
A: 27%

Q: O=C(O)c1ccc(Nc2nc(-c3ccccc3)c3cc(Br)ccc3n2)cc1 was tested. Which activity change, negative = inhibition did it give?
A: -12.9%

Q: O=C(C1CCCO1)N1CCC(c2nc3ccccc3[nH]2)CC1 (stereo not given) was tested. Which activity change, negative = inhibition did it give?
A: -12.2%

Q: How did the activity change, negative = inhibition turn out when COc1ccc(-c2noc(CCCC(=O)NC3CCCC3)n2)cc1OC was run?
A: -31.9% (active)

Q: For CCn1c(=O)cc(OCC(=O)NCCCN2CCN(c3cccc(Cl)c3)CC2)c2ccccc21, which activity change, negative = inhibition is on record?
A: -46.8% (active)

Q: For COc1ccc2cc1Oc1ccc(cc1)C[C@H]1c3cc(c(OC)cc3CCN1C)Oc1c(O)c(OC)cc3c1[C@H](C2)N(C)CC3, which activity change, negative = inhibition is on record?
A: -27.6%

Q: How did the activity change, negative = inhibition turn out when O=C(CCc1cn(Cc2ccc(F)cc2)c2ccccc12)NC1CCCCC1 was run?
A: -2.06%

Q: For O=c1c2ccccc2n(Cc2cccc(Cl)c2)c(=O)n1Cc1ccccc1, which activity change, negative = inhibition is on record?
A: -3.55%

Q: How did the activity change, negative = inhibition turn out when Cc1cccc(OCC(=O)N(Cc2ccc(C(C)C)cc2)Cc2ccco2)c1C was run?
A: -14.7%

Q: COc1ccc2cc(C(=O)NCC3CCCO3)[nH]c2c1 (stereo not given) was tested. Which activity change, negative = inhibition did it give?
A: -7.79%

Q: Which activity change, negative = inhibition does the source give for O=C(CSc1nc2[nH]ncc2c(=O)[nH]1)Nc1ccc(F)cc1 here?
A: -21.9%

Q: How did the activity change, negative = inhibition turn out when COC(=O)c1cnn(-c2ccc(C(=O)Nc3ccc(OC(F)(F)F)cc3)cc2)c1N was run?
A: -10.8%

Q: How did the activity change, negative = inhibition turn out when CSc1ccccc1NC(=O)CCS(=O)(=O)c1nc(-c2cccs2)cc(C(F)(F)F)n1 was run?
A: 2.34%

Q: With CCC(C(=O)OCC(=O)Nc1c(Cl)cc(Cl)cc1Cl)c1ccccc1 (stereo not given) as the compound, how does the activity change, negative = inhibition read?
A: -5.4%

Q: For CCC(=O)N1CCc2cc(S(=O)(=O)NC(C(=O)Nc3ccc(C(C)=O)cc3)C(C)C)ccc21 (stereo not given), which activity change, negative = inhibition is on record?
A: -1.32%

Q: With Cc1cccc2c1-c1sc(C(=O)Nc3ccc(F)cc3F)cc1CO2 as the compound, how does the activity change, negative = inhibition read?
A: -14.5%

Q: Which activity change, negative = inhibition does the source give for Cc1ccc2[nH]c(=O)c(CN(CCCN(C)C)C(=O)Nc3cccc(Cl)c3)cc2c1 here?
A: -39.7% (active)

Q: Which activity change, negative = inhibition does the source give for Cc1ccc(NC(=O)CCCNC(=O)c2ccc(Cl)cc2)cc1S(=O)(=O)N1CCOCC1 here?
A: -36.7% (active)

Q: For COc1ccc(C)cc1NC(=O)CSc1ccc(Cl)cc1, which activity change, negative = inhibition is on record?
A: 3.7%

Q: CC(C)NC(=O)NC(=O)CSc1nnc(-c2ccccc2F)n1N was tested. Which activity change, negative = inhibition did it give?
A: 2.73%

Q: How did the activity change, negative = inhibition turn out when CCOc1ccc(Nc2ncnc3scc(-c4ccc(OC)cc4)c23)cc1 was run?
A: 13.2%

Q: Which activity change, negative = inhibition does the source give for O=C(CSc1nnc(-c2ccc(NS(=O)(=O)c3ccccc3)cc2)o1)NCC1CCCO1 (stereo not given) here?
A: -3.8%

Q: For CCc1ccccc1NC(=O)c1ccc2c(c1)CCN2S(C)(=O)=O, which activity change, negative = inhibition is on record?
A: 6.15% and -13%

Q: Which activity change, negative = inhibition does the source give for COc1cccc(CNC(=O)Cn2ncn3c(cc4ccccc43)c2=O)c1 here?
A: 2.91%

Q: Which activity change, negative = inhibition does the source give for COc1ccc(C(CC(=O)N2CCN(c3ccccc3)CC2)c2c(O)cc(OC)cc2OC)cc1 (stereo not given) here?
A: 29.6%

Q: With CCn1c(Cc2ccccc2)nnc1SCC(=O)Nc1ccccc1 as the compound, how does the activity change, negative = inhibition read?
A: -30.1% (active)

Q: Which activity change, negative = inhibition does the source give for CCn1c(C(=O)Nc2cc(Cl)ccc2C)cc2sc(Cl)cc21 here?
A: -0.309%

Q: How did the activity change, negative = inhibition turn out when N=C(N)SCc1cccc2ccccc12 was run?
A: -51.9% (active)

Q: CCOc1ccc(C(O)Cn2c(=N)n(CCN3CCCCC3)c3ccccc32)cc1 (stereo not given) was tested. Which activity change, negative = inhibition did it give?
A: 3.59%

Q: How did the activity change, negative = inhibition turn out when CC(=O)Nc1ccc(NC(=O)C2CCCN(S(=O)(=O)c3ccc(Cl)cc3)C2)cc1 (stereo not given) was run?
A: -19.3%

Q: Cc1nc(C)c(-c2csc(NCCc3ccccc3)n2)s1 was tested. Which activity change, negative = inhibition did it give?
A: -71% (active)

Q: How did the activity change, negative = inhibition turn out when COc1ccc(C2=NC3(CCCCC3)N(CC(=O)Nc3ccc(C(C)C)cc3)C2=O)cc1 was run?
A: -5.42%

Q: How did the activity change, negative = inhibition turn out when C#CCOCCOCCOCCNc1nc(N2CCN(C(=O)[C@H](CCC(=O)O)n3cc(C(N)CO)nn3)CC2)nc(N2CCN(C(=O)[C@H](CCCCN)n3cc(C(N)[C@H](C)CC)nn3)CC2)n1 (stereo not given in full) was run?
A: -39.7% (active)

Q: For O=C(NCc1ccco1)c1cccn2c(=O)c3c4c(sc3nc12)CCCC4, which activity change, negative = inhibition is on record?
A: -112% (active)

Q: For Cc1nn(C(=O)c2c(F)cccc2F)c(C)c1S(=O)(=O)N1CCOCC1, which activity change, negative = inhibition is on record?
A: 10.5%

Q: For COc1ccc(CCNC(=O)CCc2c(C)nc3c(c(C)nn3-c3ccc(C)c(C)c3)c2C)c(OC)c1OC, which activity change, negative = inhibition is on record?
A: -6.08%

Q: How did the activity change, negative = inhibition turn out when O=S1(=O)CCC(NC(=S)SCc2ccccc2Br)C1 (stereo not given) was run?
A: -63% (active)

Q: Which activity change, negative = inhibition does the source give for COc1ccc(NC(=O)CCCN2C(=O)CCn3nc(-c4cn(C)c5ccccc45)cc32)cc1OC here?
A: 16%

Q: COc1ccc(-c2onc(C)c2C)cc1S(=O)(=O)NCCc1ccccc1 was tested. Which activity change, negative = inhibition did it give?
A: -3.85%

Q: COc1cc(OC)cc(-c2nc3nc(C)c(CCC(=O)Nc4ccccc4)c(C)n3n2)c1 was tested. Which activity change, negative = inhibition did it give?
A: 2.44%

Q: With Cc1c(N=Nc2ccc(N(C)C)cc2)c(=O)n(-c2ccccc2)n1C as the compound, how does the activity change, negative = inhibition read?
A: -0.41%

Q: CCOC(=O)C1CCN(c2ncnc3c2c(-c2ccccc2)cn3-c2cccc(C)c2)CC1 was tested. Which activity change, negative = inhibition did it give?
A: 7.99%

Q: How did the activity change, negative = inhibition turn out when COc1ccc(NC(=O)c2ccc3oc(=O)c(S(=O)(=O)c4ccc(F)cc4)cc3c2)c(OC)c1 was run?
A: 4.65%

Q: For CN(c1ccc(C(=O)N2CCc3ccccc3C2)cc1)S(C)(=O)=O, which activity change, negative = inhibition is on record?
A: 1.19%

Q: With COc1ccc(NS(=O)(=O)c2cccc(C(=O)NCCc3ccc(S(N)(=O)=O)cc3)c2)cc1 as the compound, how does the activity change, negative = inhibition read?
A: -10.4%

Q: COc1ccc(Cl)cc1S(=O)(=O)N1CCC(c2ccncc2)CC1 was tested. Which activity change, negative = inhibition did it give?
A: 8.07%

Q: How did the activity change, negative = inhibition turn out when Cc1nc2ccc(C(=O)N(C)CC3CCCN(CCc4ccc(Cl)cc4)C3)cc2[nH]1 (stereo not given) was run?
A: -13.3%

Q: COC(=O)c1ccc(NC(=O)c2cc(S(=O)(=O)N3CCC(C)CC3)cn2C)cc1 was tested. Which activity change, negative = inhibition did it give?
A: -19.2%

Q: For Cc1cc2c(s1)c1cnn(Cc3c(F)cccc3Cl)c(=O)c1n2C, which activity change, negative = inhibition is on record?
A: 15.1%

Q: CCOc1ccc(NC(=O)c2ncoc2-c2ccco2)cc1 was tested. Which activity change, negative = inhibition did it give?
A: 0.181%

Q: For CCn1c2ccccc2c2nnc(SCC(=O)O)nc21, which activity change, negative = inhibition is on record?
A: 6.1%

Q: COc1ccc(C)cc1S(=O)(=O)Nc1cc2c3c(c1)CCC(=O)N3CCC2 was tested. Which activity change, negative = inhibition did it give?
A: -35% (active)

Q: How did the activity change, negative = inhibition turn out when COc1ccccc1CNc1nc2ccc(Cl)cc2n2cnnc12 was run?
A: 31.1%

Q: How did the activity change, negative = inhibition turn out when O=C1NC(c2ccccc2)Oc2ccccc21 (stereo not given) was run?
A: 3.6%

Q: O=C(CCc1ccccc1)Nc1ncc([N+](=O)[O-])s1 was tested. Which activity change, negative = inhibition did it give?
A: -30% (active)
